Screen size: about 5,500 compounds; about 2,000 (36%) were called active. Roughly 18% stayed inconclusive and do not appear here. No stated cut-off is given here; in the data, active means normalized growth mostly below about 0.91 (no sharp cut-off); inconclusive means no clear call, values can overlap the other calls; inactive means mostly above about 0.92. The list shows a part of the results.
Experiment: chemical genetic growth profiling, strain panel (AID 1159580);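 further: tested at 20 µM; growth read once vehicle control cultures reached saturation at 30 °C; 1 = growth at the plate median or of vehicle wells; lower values mean less growth of the strain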
Settings: growth OD

Measured: normalized growth

Cc1ccsc1/C=C/C1=NCCCN1C
inactive: S. cerevisiae deletion strains, locus YJR075W, strain HOC1, hits give low values 0.991 | S. cerevisiae deletion strains, locus YKL009W, strain mrt4, hits give low values 0.982 | S. cerevisiae deletion strains, locus YKL068W, hits give low values 0.967 | S. cerevisiae deletion strains, locus YKL085W, strain MDH1 (second series), hits give low values 0.979 | S. cerevisiae deletion strains, locus YKL085W, strain MDH1, hits give low values 0.979 | S. cerevisiae deletion strains, locus YKL160W, strain elf1, hits give low values 0.999 | S. cerevisiae deletion strains, locus YKL190W, strain CNB1, hits give low values 1.02 | S. cerevisiae deletion strains, locus YKR001C, strain vps1, hits give low values 0.944 | S. cerevisiae deletion strains, locus YKR026C, strain gcn3, hits give low values 0.994 | S. cerevisiae deletion strains, locus YKR091W, strain srl3, hits give low values 0.994 | S. cerevisiae deletion strains, locus YLL001W, strain dnm1, hits give low values 0.979 | S. cerevisiae deletion strains, locus YLL026W, hits give low values 0.99 | S. cerevisiae deletion strains, locus YLL041C, strain sdh2, hits give low values 0.988 | S. cerevisiae deletion strains, locus YLR027C, strain aat2, hits give low values 0.998 | S. cerevisiae deletion strains, locus YLR039C, strain RIC1, hits give low values 0.947 | S. cerevisiae deletion strains, locus YLR058C, strain SHM2, hits give low values 1.01 | S. cerevisiae deletion strains, locus YLR102C, strain apc9, hits give low values 0.984 | S. cerevisiae deletion strains, locus YLR113W, strain HOG1, hits give low values 0.963 | S. cerevisiae deletion strains, locus YLR221C, strain rsa3, hits give low values 0.983 | S. cerevisiae deletion strains, locus YLR258W, strain gsy2, hits give low values 0.988 | S. cerevisiae deletion strains, locus YLR262C, strain YPT6 (second series), hits give low values 0.97 | S. cerevisiae deletion strains, locus YLR262C, strain YPT6, hits give low values 0.946 | S. cerevisiae deletion strains, locus YLR268W, strain sec22, hits give low values 0.93 | S. cerevisiae deletion strains, locus YLR320W, strain mms22, hits give low values 0.991 | S. cerevisiae deletion strains, locus YLR330W, strain CHS5, hits give low values 1 | S. cerevisiae deletion strains, locus YLR342W, strain FKS1 (second series), hits give low values 1.08 | S. cerevisiae deletion strains, locus YLR342W, strain FKS1, hits give low values 1 | S. cerevisiae deletion strains, locus YLR357W, strain rsc2, hits give low values 0.967 | S. cerevisiae deletion strains, locus YLR370C, strain arc18, hits give low values 0.977 | S. cerevisiae deletion strains, locus YLR371W, strain rom2, hits give low values 0.973 | S. cerevisiae deletion strains, locus YLR384C, strain iki3, hits give low values 0.99 | S. cerevisiae deletion strains, locus YLR418C, strain cdc73, hits give low values 0.956 | S. cerevisiae deletion strains, locus YML016C, strain PPZ1, hits give low values 1.01 | S. cerevisiae deletion strains, locus YML032C, strain rad52, hits give low values 0.958 | S. cerevisiae deletion strains, locus YML120C, strain ndi1, hits give low values 0.991 | S. cerevisiae deletion strains, locus YML124C, strain tub3, hits give low values 0.991 | S. cerevisiae deletion strains, locus YMR058W, strain fet3, hits give low values 0.987 | S. cerevisiae deletion strains, locus YMR078C, strain ctf18, hits give low values 0.975 | S. cerevisiae deletion strains, locus YMR125W, strain sto1, hits give low values 0.994 | S. cerevisiae deletion strains, locus YMR129W, hits give low values 0.99 | S. cerevisiae deletion strains, locus YMR205C, strain PFK2, hits give low values 0.987 | S. cerevisiae deletion strains, locus YMR223W, strain ubp8, hits give low values 1.02 | S. cerevisiae deletion strains, locus YMR231W, strain pep5, hits give low values 0.987 | S. cerevisiae deletion strains, locus YMR263W, strain SAP30, hits give low values 0.994 | S. cerevisiae deletion strains, locus YMR307W, strain GAS1, hits give low values 1.07 | S. cerevisiae deletion strains, locus YNL067W, strain RPL9B, hits give low values 0.98 | S. cerevisiae deletion strains, locus YNL071W, strain lat1, hits give low values 0.988 | S. cerevisiae deletion strains, locus YNL128W, strain TEP1, hits give low values 1 | S. cerevisiae deletion strains, locus YNL153C, strain GIM3, hits give low values 1 | S. cerevisiae deletion strains, locus YNL183C, strain NPR1, hits give low values 0.952 | S. cerevisiae deletion strains, locus YNL209W, strain ssb2, hits give low values 0.984 | S. cerevisiae deletion strains, locus YNL233W, strain BNI4, hits give low values 1.01 | S. cerevisiae deletion strains, locus YNL248C, strain rpa49, hits give low values 0.997 | S. cerevisiae deletion strains, locus YNL250W, strain rad50, hits give low values 0.997 | S. cerevisiae deletion strains, locus YNL271C, strain bni1, hits give low values 0.976 | S. cerevisiae deletion strains, locus YNL298W, strain CLA4, hits give low values 0.974 | S. cerevisiae deletion strains, locus YNL307C, strain MCK1, hits give low values 0.976 | S. cerevisiae deletion strains, locus YNL322C, strain KRE1 (second series), hits give low values 0.987 | S. cerevisiae deletion strains, locus YNL322C, strain KRE1, hits give low values 1 | S. cerevisiae deletion strains, locus YNR049C, strain mso1, hits give low values 0.987 | S. cerevisiae deletion strains, locus YNR052C, strain pop2, hits give low values 0.976 | S. cerevisiae deletion strains, locus YOL006C, strain TOP1, hits give low values 0.921 | S. cerevisiae deletion strains, locus YOL012C, strain htz1 1.13 | S. cerevisiae deletion strains, locus YOL147C, strain pex11, hits give low values 0.992 | S. cerevisiae deletion strains, locus YOR001W, strain rrp6, hits give low values 1.01 | S. cerevisiae deletion strains, locus YOR061W, strain CKA2, hits give low values 1.01 | S. cerevisiae deletion strains, locus YOR069W, strain VPS5, hits give low values 1.01 | S. cerevisiae deletion strains, locus YOR070C, strain gyp1, hits give low values 0.983 | S. cerevisiae deletion strains, locus YOR080W, strain dia2, hits give low values 0.989 | S. cerevisiae deletion strains, locus YOR083W, strain WHI5, hits give low values 0.998 | S. cerevisiae deletion strains, locus YOR106W, strain vam3, hits give low values 0.994 | S. cerevisiae deletion strains, locus YOR136W, strain idh2, hits give low values 0.972 | S. cerevisiae deletion strains, locus YOR144C, strain elg1, hits give low values 0.977 | S. cerevisiae deletion strains, locus YOR184W, strain ser1, hits give low values 0.94 | S. cerevisiae deletion strains, locus YOR231W, strain MKK1, hits give low values 0.979 | S. cerevisiae deletion strains, locus YOR265W, strain rbl2, hits give low values 1.01 | S. cerevisiae deletion strains, locus YOR270C, strain vph1, hits give low values 1.01 | S. cerevisiae deletion strains, locus YOR290C, strain snf2, hits give low values 1 | S. cerevisiae deletion strains, locus YOR316C, strain cot1, hits give low values 0.956 | S. cerevisiae deletion strains, locus YPL051W, strain arl3, hits give low values 0.993 | S. cerevisiae deletion strains, locus YPL055C, strain LGE1, hits give low values 0.954 | S. cerevisiae deletion strains, locus YPL078C, strain atp4, hits give low values 0.992 | S. cerevisiae deletion strains, locus YPL106C, strain sse1, hits give low values 0.996 | S. cerevisiae deletion strains, locus YPL240C, strain hsp82, hits give low values 0.988 | S. cerevisiae deletion strains, locus YPL241C, strain CIN2, hits give low values 1.01 | S. cerevisiae deletion strains, locus YPL256C, strain CLN2, hits give low values 0.939 | S. cerevisiae deletion strains, locus YPR119W, strain clb2, hits give low values 0.981 | S. cerevisiae deletion strains, locus YPR141C, strain kar3, hits give low values 0.979 | S. cerevisiae deletion strains, locus YPR163C, strain tif3, hits give low values 0.983 | S. cerevisiae deletion strains, locus YPR167C, strain met16, hits give low values 0.97 | S. cerevisiae deletion strains, strain wtn01, hits give low values 0.949 | S. cerevisiae strains, strain wild type, hits give low values 1.01
